# From article PMC5700166
# Changes are numbered by the printed parent chain.
# Columns and labels:
# Assay in all cases: protein-binding microarray (PBM); PBM: ~300 nM protein, 6 mM HEPES pH 7.8, 80 mM KCl, 0.5 mM EDTA, 0.5 mM EGTA, 6% glycerol, 35 ng/ul poly-dIdC, 1% milk, 1 h, room temperature; Ap Aiptasia and Nv Nematostella (sea anemones) / Co Capsaspora / Aq Amphimedon (sponge) / Dm Drosophila / Hu human; RHD is the Rel homology domain; high values mean tight binding
# Details in all cases: dsDNA, one strand shown
# GST-Ap-NF-kB RHD = molecular target: T1, GST-Ap-NF-kB RHD (Exaiptasia pallida (Aiptasia), UniProt A0A913YAJ5 2-422)
# T1 sequence: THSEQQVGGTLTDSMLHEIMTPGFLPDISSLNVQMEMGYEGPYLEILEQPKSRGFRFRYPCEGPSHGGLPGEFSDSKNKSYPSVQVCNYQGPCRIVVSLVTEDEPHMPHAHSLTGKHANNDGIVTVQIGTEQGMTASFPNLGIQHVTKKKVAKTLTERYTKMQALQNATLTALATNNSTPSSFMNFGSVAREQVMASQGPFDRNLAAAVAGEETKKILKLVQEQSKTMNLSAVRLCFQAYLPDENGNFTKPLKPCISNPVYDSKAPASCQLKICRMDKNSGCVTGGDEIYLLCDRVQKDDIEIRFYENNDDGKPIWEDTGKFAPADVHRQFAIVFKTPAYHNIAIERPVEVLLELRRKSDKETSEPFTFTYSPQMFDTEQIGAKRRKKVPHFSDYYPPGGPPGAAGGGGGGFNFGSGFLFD
# [1] = molecular target: T2, GST-Nv-NF-kB (Cys allele) (Nematostella vectensis, UniProt E5G601 2-411)
# T2 sequence: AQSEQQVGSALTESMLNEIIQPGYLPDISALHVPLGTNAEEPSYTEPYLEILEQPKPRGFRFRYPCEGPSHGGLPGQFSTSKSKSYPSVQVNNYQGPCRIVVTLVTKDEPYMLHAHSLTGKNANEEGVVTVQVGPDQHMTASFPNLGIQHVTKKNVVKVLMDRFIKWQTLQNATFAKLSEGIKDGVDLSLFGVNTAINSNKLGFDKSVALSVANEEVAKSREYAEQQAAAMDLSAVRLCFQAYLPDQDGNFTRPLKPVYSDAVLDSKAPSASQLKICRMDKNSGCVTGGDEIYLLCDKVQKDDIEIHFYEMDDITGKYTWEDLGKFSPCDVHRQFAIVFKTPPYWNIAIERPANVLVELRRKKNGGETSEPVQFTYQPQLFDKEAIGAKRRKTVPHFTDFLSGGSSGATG
# GST-Co-NF-kB = molecular target: T3, GST-Co-NF-kB (Capsaspora owczarzaki, UniProt F1ARL5 200-546)
# T3 sequence: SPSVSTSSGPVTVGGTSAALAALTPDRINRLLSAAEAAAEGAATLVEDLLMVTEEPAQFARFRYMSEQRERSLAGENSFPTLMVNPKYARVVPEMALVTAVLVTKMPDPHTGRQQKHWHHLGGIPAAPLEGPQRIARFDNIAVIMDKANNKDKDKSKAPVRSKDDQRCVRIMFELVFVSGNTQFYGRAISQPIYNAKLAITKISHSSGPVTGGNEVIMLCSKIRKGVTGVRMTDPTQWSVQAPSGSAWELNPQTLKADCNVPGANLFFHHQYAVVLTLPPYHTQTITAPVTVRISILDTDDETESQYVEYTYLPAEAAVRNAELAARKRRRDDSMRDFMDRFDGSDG
# GST-Dm-Relish = molecular target: T4, GST-Dm-Relish (Drosophila melanogaster, UniProt Q94527 99-473)
# T4 sequence: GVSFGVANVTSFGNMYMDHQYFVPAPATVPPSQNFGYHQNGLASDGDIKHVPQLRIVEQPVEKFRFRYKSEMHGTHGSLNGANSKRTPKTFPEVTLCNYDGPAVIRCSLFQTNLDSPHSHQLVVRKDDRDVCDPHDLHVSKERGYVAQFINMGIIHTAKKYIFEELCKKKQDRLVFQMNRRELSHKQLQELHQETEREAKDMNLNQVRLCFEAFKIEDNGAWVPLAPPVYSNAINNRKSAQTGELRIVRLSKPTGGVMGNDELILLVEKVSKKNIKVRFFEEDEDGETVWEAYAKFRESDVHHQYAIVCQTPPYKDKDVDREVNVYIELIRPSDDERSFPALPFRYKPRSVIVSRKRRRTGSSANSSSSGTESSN
# GST-Aq-NF-kB = molecular target: T5, GST-Aq-NF-kB (Amphimedon queenslandica, UniProt A9Y5G7 2-389)
# T5 sequence: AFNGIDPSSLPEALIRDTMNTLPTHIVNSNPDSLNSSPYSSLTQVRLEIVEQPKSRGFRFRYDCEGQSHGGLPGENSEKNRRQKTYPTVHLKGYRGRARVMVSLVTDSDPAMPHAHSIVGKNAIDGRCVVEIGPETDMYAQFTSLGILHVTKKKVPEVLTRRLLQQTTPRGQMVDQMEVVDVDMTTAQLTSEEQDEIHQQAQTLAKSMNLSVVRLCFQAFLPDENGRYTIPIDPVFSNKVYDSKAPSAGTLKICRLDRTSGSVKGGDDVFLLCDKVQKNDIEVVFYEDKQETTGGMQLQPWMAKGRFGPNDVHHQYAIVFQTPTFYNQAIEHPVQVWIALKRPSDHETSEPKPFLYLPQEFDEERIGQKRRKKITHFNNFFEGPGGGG
# GST-Hu-p50 = GST-Hu-p50 (Homo sapiens, UniProt P19838 7-356)
# Chain of GST-Hu-p50 (P19838 7-356): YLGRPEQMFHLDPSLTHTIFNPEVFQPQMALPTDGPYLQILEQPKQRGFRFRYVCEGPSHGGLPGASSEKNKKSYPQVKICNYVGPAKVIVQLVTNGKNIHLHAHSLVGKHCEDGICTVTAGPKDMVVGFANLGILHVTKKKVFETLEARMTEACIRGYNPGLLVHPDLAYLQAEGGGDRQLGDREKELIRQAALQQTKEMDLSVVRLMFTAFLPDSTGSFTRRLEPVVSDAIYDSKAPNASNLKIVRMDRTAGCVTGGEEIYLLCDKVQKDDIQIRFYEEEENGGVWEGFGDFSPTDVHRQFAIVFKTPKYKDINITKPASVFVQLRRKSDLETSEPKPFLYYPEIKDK
# [2] = molecular target: T6, GST-Nv-NF-kB (Ser allele) (Nematostella vectensis, UniProt A7UNT2 2-411)
# T6 sequence: T2 sequence with Q21R, C66S, S207N, E215Q, V217A, E225K, A268E, D399E
Sequence,binding signal (GST-Ap-NF-kB RHD) [z-score],binding signal [1] [z-score],binding signal (GST-Co-NF-kB) [z-score],binding signal (GST-Dm-Relish) [z-score],binding signal (GST-Aq-NF-kB) [z-score],binding signal (GST-Hu-p50) [z-score],binding signal [2] [z-score]
CCGATTAACATCAAAACACCCCCTGATGTTAATCGGGTCTTGATTCGCTTGACGCTGCTG,6.39,5.71,5.54,6.95,6.53,6.04,–
CCGATTAACATCAGGGGCTTCCATGATGTTAATCGGGTCTTGATTCGCTTGACGCTGCTG,4.37,4.89,–,6.97,5.03,4.38,–
CCGATTAACATCAAATCCCCCCCTGATGTTAATCGGGTCTTGATTCGCTTGACGCTGCTG,8.93,–,9.25,7.98,6.62,6.87,9
CCGATTAACATCAGGAAGATCCCTGATGTTAATCGGGTCTTGATTCGCTTGACGCTGCTG,3.43,1.84,–,2.71,5.44,1.57,–
CCGATTAACATCAGCCCCGGTGTTGATGTTAATCGGGTCTTGATTCGCTTGACGCTGCTG,2.1,–,1.61,–,2.37,1.58,–
CCGATTAACATCAAGGGGGGGACTGATGTTAATCGGGTCTTGATTCGCTTGACGCTGCTG,6.81,–,5.71,4.41,4.98,4.74,4.24
CCGATTAACATCAATTCCCCCCGTGATGTTAATCGGGTCTTGATTCGCTTGACGCTGCTG,7.28,–,8.8,5.54,5.76,5.76,6.61
CCGATTAACATCACGGAAATACCTGATGTTAATCGGGTCTTGATTCGCTTGACGCTGCTG,1.01,–,–,2.56,4.47,1.12,1.39
CCGATTAACATCAAAAAAACACCTGATGTTAATCGGGTCTTGATTCGCTTGACGCTGCTG,3.14,4.03,–,4.97,4.34,6.24,–
CCGATTAACATCAGGGGATATACTGATGTTAATCGGGTCTTGATTCGCTTGACGCTGCTG,5.2,4.91,3.57,7.81,4.48,4.04,–
CCGATTAACATCAGAAACTTCCCTGATGTTAATCGGGTCTTGATTCGCTTGACGCTGCTG,4.46,5.22,2.41,4.16,5.51,4.25,–
CCGATTAACATCAGGAGTTCCCATGATGTTAATCGGGTCTTGATTCGCTTGACGCTGCTG,2.2,2.14,1.68,6.1,3.51,1.53,–
CCGATTAACATCAGGCATACCCCTGATGTTAATCGGGTCTTGATTCGCTTGACGCTGCTG,1.96,1.5,1.89,1.3,3.12,1.59,–
CCGATTAACATCACCCGGGTAAATGATGTTAATCGGGTCTTGATTCGCTTGACGCTGCTG,1.42,–,2.41,–,1.02,1.11,1.15
CCGATTAACATCAGATAAACCCCTGATGTTAATCGGGTCTTGATTCGCTTGACGCTGCTG,4.36,4.29,–,5.22,4.77,4.53,–
CCGATTAACATCAGGATATCCCCTGATGTTAATCGGGTCTTGATTCGCTTGACGCTGCTG,8.1,7.01,3.66,7.25,7.17,5.46,–
CCGATTAACATCAAAAAACCCCATGATGTTAATCGGGTCTTGATTCGCTTGACGCTGCTG,6.53,7.08,2.59,9.52,6.77,6.62,–
CCGATTAACATCAAACCCCCCCTTGATGTTAATCGGGTCTTGATTCGCTTGACGCTGCTG,6.49,4.97,4.6,7.14,5.59,5.38,–
CCGATTAACATCAAAAGCCCCCTTGATGTTAATCGGGTCTTGATTCGCTTGACGCTGCTG,6.3,6.73,1.89,7.9,6.88,6.5,–
CCGATTAACATCACACTCCCCCCTGATGTTAATCGGGTCTTGATTCGCTTGACGCTGCTG,5.44,4.08,6.07,3.37,3.93,5.38,–
CCGATTAACATCACGGAAACACCTGATGTTAATCGGGTCTTGATTCGCTTGACGCTGCTG,1.22,–,–,1.78,2.29,3,1.16
CCGATTAACATCAGGGAGTGCCCTGATGTTAATCGGGTCTTGATTCGCTTGACGCTGCTG,2.83,2.18,–,3.85,5.66,1.98,–
CCGATTAACATCAGGGGTAGAACTGATGTTAATCGGGTCTTGATTCGCTTGACGCTGCTG,1.85,–,5.07,–,1.92,1.99,1.11
CCGATTAACATCAGGCGTTCCCCTGATGTTAATCGGGTCTTGATTCGCTTGACGCTGCTG,5.26,6.01,3.98,6.34,5.53,4.27,–
CCGATTAACATCAGGGGGGGTAATGATGTTAATCGGGTCTTGATTCGCTTGACGCTGCTG,4.27,–,6.38,4.83,4.38,3.7,3.94
